697 NFkB inh: inhibitors of PMA/ionomycin-induced NF-kB reporter, 697 cells, primary screen, B-cell NF-kB inhibitor project, cell-based, luminescence, uHTS. 697 B-cell NF-kB luciferase reporter, 16 h. inhibition, % at 4 µM. 0.33% of 330,000 active; in the data active = inhibition above about 35%
TAG inh: inhibitors of triacylglycerol accumulation, primary screen, cell-based, uHTS, fluorescence, H9c2; inhibition, % at 12.5 µM; 0.66% of 230,000 active; H9c2 cells, Nile Red lipid (TAG) fluorescence; cells loaded with 200 µM oleic acid;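 active = pattern-corrected inhibition of lipid staining of at least 50% with the nuclear-stain viability signal not falling by more than 50%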;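 also: 0% = DMSO wells and 100% = triacsin C control wells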
aSyn UTR inh: MLPCN primary screen, SNCA 5' untranslated region; 0.82% of 300,000 active; alpha-synuclein 5'UTR reporter, inhibitor activity; inhibition, % (tested at 7.5 µM); AID 1813, 2009; in the data active = inhibition above about 60%;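 also: H4 neuroglioblastoma cells stably carrying SNCA 5'UTR luciferase fusion; 0% = DMSO wells and 100% = positive control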
Jurkat NFkB inh: inhibitors of induced NF-kB luciferase reporter, primary screen, TCR NF-kB activation inhibitor project, cell-based, luminescence, uHTS; Jurkat, PMA/ionomycin-induced NF-kB luciferase reporter; inhibition, % at 4 µM; AID 435003, 2010; 0.53% of 330,000 active; in the data active = inhibition above about 50%
Shn3 inh set2: reduction of Shn3 3'UTR firefly luciferase signal, primary screen, Schnurri-3 inhibitor project, cell-based, Clone20 osteoblasts, set 2. 0.52% of 360,000 active. Clone20 osteoblast Shn3 3'UTR firefly luciferase, 24 h. inhibition, % at 12.5 µM;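 active = mean inhibition of at least 75% with every replicate also reaching 75%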;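 also: 0% = median of neutral control wells and 100% = pilot-screen positive control compound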
Gli-Sufu antag: Gli-Sufu pathway antagonists, primary screen, luciferase luminescence, Sufu-KO-LIGHT cells, uHTS. inhibition, % at 5 µM. AID 588413, 2011. 0.74% of 340,000 active. Sufu-KO-LIGHT fibroblasts, Gli luciferase reporter luminescence;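 active = inhibition above about 55%, limit read from the data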;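 also: 0% = DMSO-treated cells and 100% = wells with medium but no cells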
Jurkat NFkB conf: PMA/ionomycin-induced NF-kB reporter inhibitors, Jurkat retest, confirmation, T-cell NF-kB inhibitor project, cell-based, luminescence, single concentration; shares compounds with Jurkat NFkB inh; Jurkat NF-kB luciferase, 16 h; inhibition, % at 4 µM; 27% of 2,700 active; AID 435020, 2010;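 active = inhibition reaching about 45% at 4 µM in either replicate, limit read from the data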;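 also: plate controls were PMA/ionomycin stimulated DMSO wells for no effect and unstimulated DMSO wells for full effect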
* = called active by the depositor; · = no result given. Rows were chosen to be rich in hits. Some 2.3% of all compounds tested hit in one or more screens of this group.

SMILES	697 NFkB inh	TAG inh	aSyn UTR inh	Jurkat NFkB inh	Shn3 inh set2	Gli-Sufu antag	Jurkat NFkB conf
O=C(Cn1c2c(c(-c3ccccc3Cl)cc1=O)CCC2)N1CCC2(CC1)OCCO2	3	·	9	6	-2	-4	·
COc1ccc(-c2nn(CCC#N)cc2C(=O)Nc2ccccc2Cl)cc1	3	·	5	-16	14	6	·
N=C1c2ccccc2CN1NC(=O)c1ccc(Br)o1	-15	·	-3	-2	8	-1	·
CC1=CC2OC3CC4OC(=O)C=CC=CC(=O)OCCC(C)C(O)C(=O)OCC2(CC1)C4(C)C31CO1 (stereo unspecified)	·	123	·	·	98*	92*	·
Cc1c(NP(=O)(C(C)(C)C)C(C)(C)C)c(=O)n(-c2ccccc2)n1C	-20	-3	-8	-24	16	-5	·
CC1(C)C[C@H]2C=C(C=O)[C@]3(C=O)C[C@]3(C)[C@H]2C1	-153	·	117*	94*	97*	22	52*
C=C(C=O)C[C@@H]1C[C@H](O)C2OC3C[C@]4(C)OC5/C=C\CC6OC7C(CC=CCC6OC5CCCC4OC3CC2O1)OC1CC2OC3CC(=O)OC3C[C@@H](C)C[C@@]2(C)OC1C[C@@H]7C (stereo partly specified)	-143	·	113*	101*	·	61*	99*
COc1cc(C2c3cc4c(cc3CC3COC(=O)C32)OCO4)cc(OC)c1OC (stereo unspecified)	-29	·	·	53*	18	42	49*
CC(C)c1oc(=O)cc2c1[C@@H](O)[C@H]1OC(=O)[C@@]3(C)CC[C@@H](O)[C@@]2(C)C13 (stereo partly specified)	-19	·	10	72*	8	20	60*
COC1=C[C@@H]2C3=C([C@@H]2C1=O)[C@@H](NC(C)=O)CCc1cc(OC)c(OC)c(OC)c13	16	0	·	9	8	-7	·
CC(=O)O[C@H]1C(=O)[C@@]2(C)C([C@H](OC(=O)c3ccccc3)[C@]3(O)C[C@H](OC(=O)[C@H](O)[C@@H](NC(=O)Cc4ccccc4)c4ccccc4)C(C)=C1C3(C)C)[C@]1(OC(C)=O)CO[C@@H]1C[C@@H]2O (stereo partly specified)	-2	·	93*	62*	28	-7	62*
Cc1nc2c(=O)n(C)c(=O)nc-2n(C)n1	-30	113	115*	56*	98*	76*	100*
CC(O)C1C=CC=CC(=O)OC2CC3OC4C5OC5(C)C(O)CC4(COC(=O)C(O)C(C)CCO1)C2(C)C31CO1 (stereo unspecified)	·	113	·	·	96*	92*	·
COc1ccc(NC2Oc3cc4c(cc3C(c3cc(OC)c(OC)c(OC)c3)C2C)OCO4)cc1 (stereo unspecified)	·	49	·	·	-12	44	·
CC12C=CC(=O)C=C1CCC1C2C(=O)CC2(C)C(=O)CCC12 (stereo unspecified)	·	2	·	·	-7	8	·
CN(C)C(=O)O/N=C(\N)COc1ccc(C(C)(C)C)cc1	-68	6	-39	60*	-17	-4	-13
COc1ccc(/C=N\N=C(N)N)cc1	4	7	-5	51*	14	13	16
COC(=O)C1=C(c2ccc(F)cc2OCc2ccccc2)C[C@@H]2CC[C@H]1N2C(=O)NC1Cc2ccccc2C1	-13	12	·	-7	87*	23	·
CCCCn1nnnc1C(c1ccnc2ccccc12)N1CCC2(CC1)C(=O)NCN2c1ccccc1 (stereo unspecified)	·	·	·	·	1	·	·
Cn1cc(C(=O)OCC(=O)NC2(C#N)CCCCC2)c2ccccc21	-19	24	·	-13	2	-2	·
CC(=O)O[C@@]12CO[C@@H]1C[C@H](O)[C@@]1(C)C(=O)[C@H](O)C3=C(C)[C@@H](OC(=O)[C@H](O)[C@@H](NC(=O)c4ccccc4)c4ccccc4)C[C@@](O)([C@@H](OC(=O)c4ccccc4)C12)C3(C)C (stereo partly specified)	-30	·	114*	68*	-9	-1	64*
CCN(CC)c1ccc(N=Cc2c(O)n(Cc3ccco3)c(=O)[nH]c2=O)cc1	-8	-1	·	14	-14	-2	·

Screens deposited in PubChem BioAssay by several laboratories.
